This is an account of results in PubChem BioAssay (NCI).

Each structure is given as a SMILES string. Compounds without any hit were thinned out: in the full panel of roughly 83,000, 20% have a hit.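 Single-dose data. Exposure time 48 hours. Values below 10 considered active.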 Values without a mark were called inactive. Calls of active or inactive are those of the source.

The subject of the test is SK-MEL-28 melanoma. The test can be described thus: NCI-60 one-dose screen, 48 h (100 = growth as untreated, 0 = no growth, -100 = all killed). The settings on record: 10 µM unless noted. Here is the method:
Growth inhibition of the SK-MEL-28 human tumor cell line is measured as a screen for anti-cancer activity. Cells are grown in 96 well plates and exposed to the test compound for 48 hours. Compounds are tested at a single concentration, which is 10^-5 M for most compounds. The reported endpoint is percent growth (GI% or GIPRCNT), where numbers from 0 - 100% represent growth inhibition, and numbers from -100% - 0 represent cell death. For example, a value of 40 represents 60% growth inhibition. A value of 0 means no net growth occurred over the course of the experiment. A value of -40 indicates 40% of cells at the beginning of the experiment died by the end of the experiment. A value of -100 means all cells are dead at the end of the experiment.
NCI-60 Human Tumor Cell Lines Screen was performed using the standard one-dose NCI protocol, which is described in more detail at https://dtp.cancer.gov/discovery_development/nci-60/default.htm.
Compounds with GIPRCNT values below 10 were considered active. Activity score was based on GIPRCNT using the following formula: […]
Score is 0 for GIPRCNT values of 100 or above, 50 for GIPRCNT values of 0, and 100 for GIPRCNT values of -100.
Consider `CN1CCC(=C(c2ccccc2)c2ccccc2)C(c2ccccc2)C1` (stereo not given), for which the growth was 110%.
For `COc1ccc(Cc2cnc(NC(=O)c3ccc4c(c3)OCCO4)s2)cc1` the value was 68.6%; for `CC(=O)[C@@H]1CC[C@]2(CO)CC[C@]3(C)[C@H](CC[C@@H]4[C@@]5(C)CCCNC(C)(C)[C@@H]5CC[C@]43C)[C@@H]12`, 113%.
Regarding `CC(Oc1ccc(C(=O)O)cc1C(F)(F)F)c1ccc(Oc2ccccc2)cn1` (stereo not given), the growth was 95.1%.
In the case of `O=C(/C=C/c1c(-c2ccc(Cl)cc2)nn(-c2ccccc2)c1C(F)(F)F)c1ccc(Cl)cc1` it was 103%; in that of `Cc1ccc(NS(=O)(=O)c2ccc(-c3cnc(C4CC4)o3)cc2)cc1C(F)(F)F`, 64.1%; in that of `CCCCCN1C=C/C(=C\C(=O)N(C)c2ccc(Oc3ccccc3)cc2)c2ccccc21`, 102%.
In the case of `O=[N+]([O-])c1cc(Br)c2cccc3c2c1CC3` it was 106%.
`Oc1ccc(C(c2ccc(O)cc2)c2ccc(Br)cn2)cc1`: the growth is 109%.
As to `COc1cc(/C(C)=C(\c2ccc(Cl)cc2)c2ccc(OCCN(C)C)cc2)ccc1F`, the growth is 64.5%.
On to `CCN1Cc2nc3sc(C)c(C)c3c(=O)n2C=C1C`, for which the growth was 67.3%.
For the compound `CC1=C(C(=O)/C=C/c2c[nH]c3ccccc23)C(c2ccccc2)NC(=S)N1` (stereo not given), the growth was 104%.
In the case of `COc1ccc(C(=O)NNc2nc(Cl)nc(N3CCN(C(c4ccccc4)c4ccccc4)CC3)n2)cc1` it was 53.9%.
As for `COc1cc(-c2csc(NC(=O)c3cc(F)cc(C(F)(F)F)c3)n2)cc(OC)c1OC`, the growth is 50.3%.
As for `COc1cc(CC(=O)n2ncc3ccc(N)cc32)cc(OC)c1OC`, the growth was 99.9%.
Consider `c1ccc2cc(Cn3c(-c4cccc5ccccc45)[n+](Cc4ccc5ccccc5c4)c4c5ccccc5c5ccccc5c43)ccc2c1`, for which the growth is -61.5% (active).
For `Nc1nc(Nc2ccccc2SSc2ccccc2Nc2nc(N)nc(-c3cccs3)n2)nc(-c2ccsc2)n1`, the growth is 98.7%.
In the case of `O=C(/C=C(O)/C=C/c1ccc(SC(F)(F)F)cc1)/C=C/c1ccc(SC(F)(F)F)cc1`, the growth is 100%.
Regarding `O=S(=O)(NCCNc1nccc(-c2c(-c3cccc(O)c3)nc3occn23)n1)c1ccc(Cl)cc1`, the growth was 48.2%.
For `Cc1c2cc[nH]c(=O)c2c(C)c2c1[nH]c1cc(OCCN3CCN(C)CC3)ccc12` the value was 5.74% (active); for `CCN(CC)CC[n+]1cc2cc(OC)c(OC)cc2c2ccc3cc4c(cc3c21)OCO4`, 22.7%.
`O=C(Cn1c[n+](CC(=O)c2ccc(-c3ccccc3)cc2)c2ccccc21)Nc1cccc2cccnc12`: the growth was 21.2%.
In the case of `COc1ccc(N2CCN(c3ccc(NC4=C(Cl)C(=O)c5ncccc5C4=O)cc3)CC2)cc1`, the growth was 71%.
On to `COc1cc(/C=C/c2cc(O)c(C(C)=O)c(O)c2)cc2c1O[C@]1(C)CC[C@@H](O)C(C)(C)[C@H]1C2`, for which the growth is 51.4%.
With `C=C(C)[C@@H]1CC[C@]2(C(=O)N[C@H](CO)Cc3ccccc3)CC[C@]3(C)[C@H](CC[C@@H]4[C@@]5(C)CCCNC(C)(C)[C@@H]5CC[C@]43C)[C@@H]12`, the growth was -92.3% (active).
For `CCCNC(=O)Oc1ccc(/C(=C(\C)c2ccccc2)c2ccc(OCCCN(C)C)cc2)cc1`, the growth was 70.8%.
For the compound `Nc1c(C(=O)Nc2cccc3cnccc23)sc2nc3c(cc12)CN(Cc1ccccc1)CC3`, the growth was 111%.
In the case of `O=C(CCN1CCCC1)Nc1ccc2c(NCc3ccccc3)c3ccccc3nc2c1`, the growth is 32.1%.
With `Cc1ccc(NC(=O)c2cc(-c3nc4ccccc4s3)c(=O)n(NS(=O)(=O)c3ccc(Cl)cc3)c2N)cc1`, the growth was 115%.
Take `C/C=C(\C)C(=O)NC1=CC[C@@]2(C)C(=CCC3C2CC[C@@]2(C)C3CC[C@@H]2C(C)N(C)C)C1=O` (stereo not given in full): the growth is -66.5% (active).
Turning to `O=C(Nc1ccc(Cl)cc1)c1cc(NCc2cc(O)ccc2O)ccc1O`, the growth is 99.2%.
For `C=C1C(=O)O[C@H]2[C@H]1CC/C(COC(=O)NCC(C)c1ccc(CC(C)C)cc1)=C\CC[C@@]1(C)O[C@@H]21` (stereo not given in full) the value was -66.7% (active); for `COc1ccc(/C=N/NC(=O)c2cnn3c2NC(c2ccccc2)C3)cc1OC` (stereo not given), 78%.
With `Nc1c(S(=O)(=O)O)cc2c3c(cccc13)C(=O)OC2=O`, the growth is 115%.
Turning to `Oc1ccc(C2c3ccccc3Oc3ccccc32)c2cccnc12`, the growth was 36%.
In the case of `CCOC(=O)Oc1c(OC)cc(C(=O)c2ccc(OC)c(O)c2OC)cc1OC`, the growth is 53.1%.
For `CC1(C)NCCC[C@]2(C)[C@H]3CC(=O)[C@H]4[C@@H]5C[C@](C)(CO)CC[C@]5(C)CC[C@@]4(C)[C@]3(C)CC[C@@H]12` the value was 105%; for `O=C(Nc1cccc(C(=O)N2CCc3ccc(Cl)cc32)c1)c1ccco1`, 59.9%; for `COc1c(Cl)c2c(c(OC)c1OC)-c1ccc(SC)c(=O)cc1[C@@H](NC(=O)OCC(F)(F)F)CC2`, 63%.
As for `O=C1OC(Cc2ccccc2)C1c1ccccc1` (stereo not given), the growth is 109%.
